Data taken from PubChem BioAssay AID2685 (National Center for Advancing Translational Sciences (NCATS), 2010).
The campaign covered roughly 320,000 compounds. About 2,100 (0.66%) were called active. Not shown: some 53% with an inconclusive outcome. Calls follow the shape of the dose curve; as a rule, active = well fitted inhibition curve with a large enough effect in the signal ratio, with a control signal flat (not every such curve was filed as active); inconclusive = small, poorly fitted or top-dose-only effect, or effect the other way, or a change in a side signal; inactive = flat fitted curve, though single readings scatter; the % refers to the signal ratio. This excerpt belongs to a sample that is enriched for actives.
Potency is read from the fitted curve at half-maximal effect.

Assay: qHTS Assay for Lipid Storage Modulators in Drosophila S3 Cells;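 as to cell number change: cells counted by Cell Tracker Red CMTPX staining in the red channel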
Conditions: BODIPY lipid droplet fluorescence, 18-24 h, cells fed with added oleic acid; cell number change: measured here: cell count max response; series mostly up to 46.1 µM
Method in brief: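 Drosophila S3 cells loaded with oleic acid (400 uM, as added) and compounds at several concentrations; lipid droplets imaged by 488-nm laser-scanning cytometry, 500–530 nm intensity and object ratio to cell channel. Percent activity normalized to 20 uM Triacsin C.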
For `COc1ccccc1CNC(=O)Cn1cccc1C(=O)c1ccccc1C`, the Potency was “inactive” and the cell number change was -15.2%. In the case of `O=[N+]([O-])c1cccc(-c2ccc(C(=S)N3CCOCC3)o2)c1`, the Potency was “inactive” and the cell number change was 15.8%. For `COc1ccccc1NS(=O)(=O)c1ccc2[nH]c(=O)[nH]c2c1`, the Potency was “inactive” and the cell number change was -22.3%. With `Cc1c(C(=O)NCC2CCCO2)oc2ccc(S(=O)(=O)N3CCCC3)cc12` (centres undefined) the Potency was “inactive” and the cell number change was -3.78%. In the case of `CCC(C)N1CCNCC1` (centres undefined), the Potency was “inactive” and the cell number change was 2.58%. For `Nc1nc(C2CCCN2S(=O)(=O)c2ccc(Cl)cc2)cs1` (centres undefined), the Potency was “inactive” and the cell number change was -2%. With `N#C/C(=C\c1ccc(O)cc1)C(=O)NCc1ccccc1` the Potency was “inactive”. For `CCCCC(CC)CNC(=O)C(Cc1ccccc1)NS(=O)(=O)c1ccc2c(c1)CCC(=O)N2` (centres undefined), the Potency was “inactive” and the cell number change was 9.41%. For `COCCn1c(C(F)(F)F)ccc(NC(=O)c2ccccc2)c1=O`, the Potency was 8.2 µM (active) and the cell number change was 27.8%. For `Cn1c(=O)n(CC(=O)O)c(=O)c2c1nc1n2CCCN1Cc1ccccc1`, the Potency was “inactive” and the cell number change was 6.57%. In the case of `CCCNC(=O)C(Cc1ccccc1)NS(=O)(=O)c1ccc2c(c1)CCC(=O)N2` (centres undefined), the Potency was “inactive”. For `COc1ccc(S(=O)(=O)N2CCC(C(=O)NCc3cccc(OC)c3)CC2)cc1`, the Potency was “inactive” and the cell number change was 29.1%. With `C=CCNC(=S)NNC(=O)C(CCCC)CC(C)O` (centres undefined) the Potency was 29.1 µM (active) and the cell number change was -5.26%. For `O=[N+]([O-])c1ccc(N2CCOCC2)cc1NCCCO`, the Potency was “inactive” and the cell number change was 7.85%. For `N#Cc1c(-c2ccc3c(c2)OCO3)cc[nH]c1=O`, the Potency was “inactive” and the cell number change was 17.2%. With `COc1ccc(N(CC(=O)NCc2ccccc2OC)S(=O)(=O)c2ccccc2)cc1` the Potency was 8.2 µM (active) and the cell number change was 10.9%. For `O=C(NC(=S)NNC(=O)c1ccco1)c1ccc(F)cc1`, the Potency was 18.4 µM (active) and the cell number change was 4.58%. With `CCOC(=O)C(O)(CC(=O)Nc1cc(F)ccc1C)C(F)(F)F` (centres undefined) the Potency was “inactive” and the cell number change was 6.77%. In the case of `O=C(CNC(=O)c1ccncc1)N/N=C/c1cc(Br)ccc1O`, the Potency was “inactive” and the cell number change was -8.8%. For `CCc1cc2c(-c3ccccc3)cc(=O)oc2cc1OCC(C)=O`, the Potency was 0.651 µM (active) and the cell number change was -1.82%. With `COc1cccc(CNC(=O)Cn2c(=O)n(CCC(=O)N3CCCCC3)c(=O)c3sccc32)c1` the Potency was 4.11 µM (active) and the cell number change was -6.85%. In the case of `CCN1C(=O)/C(=c2\sc3nc(=O)c(Cc4ccccc4)nn3c2=O)c2ccccc21`, the Potency was “inactive” and the cell number change was 6.19%. For `O=C(CSc1nncs1)Nc1ccc(N2CCCCC2)cc1`, the Potency was “inactive” and the cell number change was -24%. For `COc1ccc(N2CCN(C(=O)c3ccc(CNS(=O)(=O)c4cc(C)ccc4C)cc3)CC2)cc1`, the Potency was 7.31 µM (active) and the cell number change was -25.1%. With `O=C1C(=O)N(CCN2CCOCC2)C(c2ccccn2)/C1=C(/O)c1ccccc1` (centres undefined) the Potency was “inactive” and the cell number change was 1.37%. For `Cc1ccc(CNC(=O)[C@H](Cc2ccccc2)NC(=O)c2ccco2)cc1`, the Potency was “inactive” and the cell number change was 9.45%. For `CN(CC(=O)Nc1c(Cl)cccc1Cl)C(=O)c1ccncc1`, the Potency was “inactive” and the cell number change was 22.3%. For `COc1ccc(C2(C(=O)NCc3ccccc3Cl)CCOCC2)cc1OC`, the Potency was “inactive” and the cell number change was -6.59%. With `Cc1ccc(OCCn2cc(Br)c(=O)[nH]c2=O)cc1` the Potency was “inactive” and the cell number change was -2.4%. In the case of `Cc1cccc(CS(=O)(=O)c2ncc(Cl)c(C(=O)NCc3ccc4c(c3)OCO4)n2)c1`, the Potency was 6.51 µM (active). For `Cc1ccc(S(=O)(=O)N2CCc3ccccc3C2CN2C(=O)c3ccccc3C2=O)cc1` (centres undefined), the Potency was “inactive”. For `CC(=O)Nc1cccc(NC(=O)c2ccccc2OCc2ccccc2)c1`, the Potency was 0.103 µM (active) and the cell number change was 4.05%. In the case of `CCOC(=O)c1sc(N2N=C(C)/C(=C\c3ccc(OCC(=O)OC)cc3)C2=O)nc1C`, the Potency was “inactive” and the cell number change was 0.316%. With `COc1ccc(N(CC(=O)NCCSC2CCCCC2)S(=O)(=O)c2ccccc2)cc1OC` the Potency was “inactive” and the cell number change was -12.6%. For `CCCOC(=O)c1ccc(NC(=O)C2C3CCC(C3)C2C(=O)O)cc1` (centres undefined), the Potency was “inactive” and the cell number change was 2.97%. For `CCC(C)C(=O)Nc1ccc(OC)cc1OC` (centres undefined), the Potency was 23.1 µM (active) and the cell number change was 17.4%. With `COc1ccccc1CNC(=O)CCCc1nnc2n(C)c(=O)c3sccc3n12` the Potency was 1.3 µM (active) and the cell number change was 11.8%. For `Cc1ccc(C)c(N2CCN(C(=O)c3ccccc3Br)CC2)c1`, the Potency was “inactive” and the cell number change was 10.9%. In the case of `Cc1cc(Nc2ccc(F)c(F)c2)nc(-c2ccccc2O)n1`, the Potency was “inactive” and the cell number change was -20.3%. With `COc1ccc(NC(=O)N2CCCC(C(=O)NC(C)C)C2)cc1` (centres undefined) the Potency was “inactive” and the cell number change was 10.2%. For `CC(NC(=O)c1ccco1)c1nc(-c2ccc(Cl)cc2)no1` (centres undefined), the Potency was “inactive”. In the case of `CC(C)c1ccc2[nH]c3nc(SCC(=O)NC4CC4)nnc3c2c1`, the Potency was 0.651 µM (active) and the cell number change was 8.7%. In the case of `CN(C)S(=O)(=O)c1cccc(NC(=O)COC(=O)CCc2nc3ccccc3s2)c1`, the Potency was “inactive” and the cell number change was 27.2%. With `COc1ccc(OC)c(NC(=O)COC(=O)CN(C)S(=O)(=O)c2ccc(C)cc2)c1` the Potency was “inactive” and the cell number change was 1.08%. With `CC(=O)c1ccc(S(=O)(=O)N2CCN(C(=O)c3ccccc3Cc3ccccc3)CC2)cc1` the Potency was “inactive”. With `Cc1cc(C)c(S(=O)(=O)/N=C2\C=C(Nc3ccc(C(=O)O)cc3)C(=O)c3ccccc32)c(C)c1` the Potency was 0.92 µM (active) and the cell number change was 11.7%. With `CN1CCN(C2=NC(=O)/C(=C/c3ccccc3OS(=O)(=O)c3ccccc3)S2)CC1` the Potency was “inactive” and the cell number change was 6.94%. With `O=C1Nc2ccccc2N(O)N1c1cc(-c2ccccc2Cl)no1` the Potency was “inactive”. In the case of `CCC1=NN2C(=N)/C(=C/c3ccc(OS(=O)(=O)c4ccc(C)cc4)c(OC)c3)C(=O)N=C2S1`, the Potency was “inactive” and the cell number change was 5%. With `CCOC(=O)NC(=O)CSc1cc(C)c2cc(C)cc(C)c2n1` the Potency was “inactive” and the cell number change was -6.06%. For `Cc1nc([N+](=O)[O-])c(SCC(N)=O)n1Cc1ccccc1`, the Potency was “inactive” and the cell number change was 11.1%. For `CCc1c(C)nc(N2CCN(c3ccccc3F)CC2)[nH]c1=O`, the Potency was “inactive” and the cell number change was 15.2%. In the case of `COc1ccc2c(COC(=O)CNS(=O)(=O)c3ccc(C)c(C)c3)cc(=O)oc2c1`, the Potency was “inactive”. With `CC(=O)N(C)C1=C(N2CCOCC2)C(=O)c2ccccc2C1=O` the Potency was “inactive” and the cell number change was 0.283%. With `C/C=C\C=C\C(=O)Nc1cccc(C2=NOC3(C2)C[C@H](C(N)=O)N(C(=O)c2ccccc2C(=O)c2ccccc2)C3)c1` (some centres undefined) the Potency was “inactive” and the cell number change was 1.47%. With `COc1ccccc1/C=C/C(=O)OCC(=O)NCc1ccco1` the Potency was “inactive” and the cell number change was 4.89%. With `CC(=O)N1CCc2cc(Br)cc(S(=O)(=O)NCCCN3CCCC(C)C3)c21` (centres undefined) the Potency was “inactive” and the cell number change was -1.7%. In the case of `C=CCN(C(=O)c1ccccc1)C1CCS(=O)(=O)C1` (centres undefined), the Potency was “inactive” and the cell number change was 22.7%. In the case of `O=C(CCc1nc2ccccc2c(=O)[nH]1)NCCN1C(=O)S/C(=C\c2ccc(Cl)cc2Cl)C1=O`, the Potency was “inactive” and the cell number change was 1.43%. With `COc1ccccc1NS(=O)(=O)c1ccc(C(=O)NCC(c2ccco2)N(C)C)cc1` (centres undefined) the Potency was “inactive” and the cell number change was -9.2%. In the case of `CCOc1ccc(N2CC(C(=O)NCc3nnnn3-c3ccc(C)c(C)c3)CC2=O)cc1` (centres undefined), the Potency was “inactive” and the cell number change was 12.6%. In the case of `Cc1ccc(-c2cc(C(=O)NCCCN3CCCC3)c3ccccc3n2)cc1C`, the Potency was “inactive”. In the case of `COc1ccc(C(c2nnnn2C(C)C)N2CCN(C(=O)c3ccco3)CC2)cc1` (centres undefined), the Potency was 0.0259 µM (active) and the cell number change was 10.1%. With `CC(=O)Nc1ccc(NC(=S)NC(=O)/C=C/c2ccco2)cc1` the Potency was 4.61 µM (active) and the cell number change was -27.7%. In the case of `Nc1ncc(Br)cc1S(=O)(=O)NC1CCCCC1`, the Potency was “inactive” and the cell number change was 6.11%. With `COc1ccc(CC(=O)OCC(=O)Nc2ccc(C(=O)Nc3ccc(OC)cc3)cc2)cc1` the Potency was “inactive” and the cell number change was 6.99%. In the case of `CC1CCCC(C)N1C(=O)CSc1nnc(NC(=O)c2cccs2)s1` (centres undefined), the Potency was “inactive” and the cell number change was 3.67%. With `O=C(NCc1ccccc1Cl)c1cccc(C(F)(F)F)c1` the Potency was “inactive” and the cell number change was -20.2%. In the case of `O=C(CNC(=O)c1ccco1)Nc1ccncc1`, the Potency was “inactive”. In the case of `O=C(Nc1c2c(nn1-c1ccc(F)cc1)CS(=O)(=O)C2)c1ccc(S(=O)(=O)N2CCOCC2)cc1`, the Potency was “inactive” and the cell number change was -2.12%. For `CCOC(=O)c1ccc(N(CC(=O)NC2CCCCC2)C(=O)CNC(=O)c2ccco2)cc1`, the Potency was “inactive” and the cell number change was 11.2%. In the case of `N=c1c(S(=O)(=O)c2ccc(Br)cc2)cc2c(=O)n3ccccc3nc2n1C1CCCCC1`, the Potency was “inactive” and the cell number change was 2.36%. For `CCOc1cccc(CN2CCC(Oc3ccc(C(=O)NCc4ccccn4)cc3)CC2)c1`, the Potency was “inactive”. For `CN(C)c1nc(NCc2ccccc2)nc(N/N=C/c2ccc(Cl)cc2Cl)n1`, the Potency was “inactive” and the cell number change was -26.7%. With `CCS(=O)(=O)c1ccc2oc(SCC(=O)Nc3ccc(OC)cc3)nc2c1` the Potency was “inactive” and the cell number change was 7.84%. With `COc1ccc(C(C)(C)C)cc1NC(=O)c1cc(S(=O)(=O)N(C)C)ccc1N1CCCC1` the Potency was 18.4 µM (active) and the cell number change was -23.6%. With `O=C1NC(=O)N(Cc2ccccc2F)C1=O` the Potency was “inactive” and the cell number change was 21.6%. In the case of `Cc1cccc(NS(=O)(=O)c2cn(C)c(=O)n(C)c2=O)c1C`, the Potency was “inactive” and the cell number change was 14.4%. In the case of `Cc1ccc(/C=N/NC(=O)c2ccc(Br)o2)s1`, the Potency was 3.66 µM (active) and the cell number change was -8.7%. For `Cc1nc(C)c(C(=O)OCC(=O)NCc2ccccc2)s1`, the Potency was 1.16 µM (active) and the cell number change was 2.69%. With `CCCNc1c(NS(=O)(=O)c2ccc(NC(=O)CC)cc2)c(=O)oc2ccccc12` the Potency was “inactive” and the cell number change was -23.3%. For `CC(C)C(=O)Nc1cccc(C(=O)Nc2ccc(S(=O)(=O)N3CCOCC3)cc2)c1`, the Potency was 13 µM (active) and the cell number change was -1.62%. In the case of `CCN1C(=O)c2cccc3c(Cl)ccc1c23`, the Potency was “inactive” and the cell number change was -17.2%. For `CC(=C1C(=O)c2ccccc2C1=O)N1CCN(Cc2ccccc2)CC1`, the Potency was “inactive” and the cell number change was 11.8%. With `Cc1cccc(NC(=O)/C=C/c2ccc([N+](=O)[O-])s2)c1` the Potency was 20.6 µM (active) and the cell number change was -28.2%. With `COc1ccc(NC(=O)C2=CC(c3ccco3)=NS(=O)(=O)N2C)cc1` the Potency was “inactive” and the cell number change was 15%. In the case of `COc1ccc(N2C(=S)N=C(Nc3cccc(C)c3)C23CCCCC3)cc1`, the Potency was “inactive” and the cell number change was -6.29%. With `O=C(O)c1ccc(-n2nnnc2SCc2ccccc2)cc1` the Potency was “inactive” and the cell number change was 17.8%. In the case of `COc1ccc(/C=C/c2c(-c3ccc(OC)cc3)oc3cccnc23)cc1`, the Potency was “inactive” and the cell number change was -16.2%. With `CC(C)NCCOCCSc1ccc(Cl)cc1` the Potency was 20.6 µM (active) and the cell number change was -7.67%. With `O=C(NCC(O)c1ccc2ccccc2c1)c1c(F)cccc1F` (centres undefined) the Potency was “inactive” and the cell number change was 4.67%. With `O=[N+]([O-])c1ccc(N2CCN(S(=O)(=O)Cc3ccccc3)CC2)cc1N1CCOCC1` the Potency was “inactive”. For `CC1(C)C(C=C(Cl)Cl)C1C(=O)N(Cc1ccccc1Cl)C1CCS(=O)(=O)C1` (centres undefined), the Potency was “inactive” and the cell number change was -19.9%.
